Among the data in PubChem BioAssay (NCI) are growth values, retold here.

Some test systems named below: T-47D breast; BT-549 breast; MDA-MB-435 melanoma; SW-620 colon; MCF7 breast; HCT-116 colon; HCC-2998 colon; KM12 colon; MDA-MB-468 breast.
Assay in all cases: NCI-60 one-dose screen, 48 h (100 = growth as untreated, 0 = no growth, -100 = all killed)
Holding throughout (conditions): 10 µM unless noted

Structures are written as SMILES. Compounds without any hit were thinned out: in the full panel of roughly 83,000, 20% have a hit.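 How to read the values: 0–100, growth inhibition (40 = 60% inhibited); 0, no net growth; -100 to 0, cell death (-40 = 40% of starting cells died; -100 = all dead).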 Values without a mark were called inactive. Active and inactive are the calls of the source. How the source made its calls: active means growth percent below 10; inactive means the rest.

On to `O=C(Cn1c(/C=C/c2ccc([N+](=O)[O-])cc2)nc2ccccc2c1=O)Nc1ccccc1`, for which the growth with T-47D breast is 79.9%; in the experiment with BT-549 breast it was 63.1%; with MDA-MB-435 melanoma it was 91%; with SW-620 colon, 83.6%; in the experiment on MCF7 breast it was 78.5%; in the experiment with HCT-116 colon, 61.2%. For the same compound, the growth with HCC-2998 colon was 79.8%; in the experiment with KM12 colon it was 77.3%; with MDA-MB-468 breast it was 45.4%.

For `COc1ccc(-c2nc3ccc(-c4nnc(SCc5ccccc5)o4)cc3[nH]2)cc1OC`, the growth in the experiment on T-47D breast is 32.4%; with BT-549 breast, 49.7%; in the experiment on MDA-MB-435 melanoma, 40%; in the experiment on SW-620 colon, 15.9%; with MCF7 breast it was 21.7%; with HCT-116 colon, 8.42% (active). Besides, the growth is 63.2% with HCC-2998 colon, 61.2% in the experiment on KM12 colon and 44.1% in the experiment with MDA-MB-468 breast.

Consider `COc1ccc(C2=NN(C(=O)[C@H]3[C@@H](c4ccco4)c4sc(=O)[nH]c4S[C@@H]3C)C(c3ccc4ccccc4c3)C2)cc1` (stereo partly specified), for which the growth was 9.22% (active) with T-47D breast; 76.2% with BT-549 breast; 41.8% in the experiment with MDA-MB-435 melanoma; 24.9% in the experiment with SW-620 colon; 13.1% in the experiment with MCF7 breast; 16.1% with HCT-116 colon. The growth is 27.3% in the experiment on HCC-2998 colon, 33.9% in the experiment on KM12 colon and -14.6% (active) with MDA-MB-468 breast.

Turning to `c1n[nH]cc1-c1nc2ccc3[nH]ncc3c2c2c1CC1(CCOCC1)CC2`, the growth in the experiment with T-47D breast was 13.5%; in the experiment on BT-549 breast, 10.9%; with MDA-MB-435 melanoma, 29.3%; in the experiment on SW-620 colon it was 17.9%; in the experiment on MCF7 breast it was 31.8%; in the experiment on HCT-116 colon, 11.1%. In addition, the growth in the experiment with HCC-2998 colon was 41.1%; in the experiment with KM12 colon it was 47.3%; in the experiment with MDA-MB-468 breast, 5.4% (active).

As to `N#Cc1c(-c2ccc(F)cc2)nc(SCc2ccccc2)nc1N1CCNCC1`, the growth in the experiment on T-47D breast was -75.9% (active); in the experiment with BT-549 breast, -97.4% (active); in the experiment on MDA-MB-435 melanoma, -83.6% (active); in the experiment with SW-620 colon, -78.7% (active); in the experiment with MCF7 breast, -84.7% (active); in the experiment on HCT-116 colon, -96.9% (active). The growth is -64.6% (active) in the experiment on HCC-2998 colon, -84.3% (active) with KM12 colon and -64.3% (active) with MDA-MB-468 breast.

Take `O=C(Nc1nc2ccc([N+](=O)[O-])cc2s1)Nc1ccccc1F`: the growth was -5.6% (active) with T-47D breast; -13.8% (active) in the experiment on BT-549 breast; 12.7% with MDA-MB-435 melanoma; 16.6% with SW-620 colon; -0.503% (active) with MCF7 breast; 3.1% (active) with HCT-116 colon. In addition, the values for the growth with HCC-2998 colon, with KM12 colon and in the experiment on MDA-MB-468 breast were 23.8%, 13.6% and -15.4% (active), respectively.

As for `O=C1/C(=C/c2cnc(-c3ccccc3)s2)SC(=S)N1Cc1ccc2c(c1)OCO2`, the growth was 47.4% in the experiment on T-47D breast; 69.2% in the experiment with BT-549 breast; 94.5% in the experiment with MDA-MB-435 melanoma; 102% in the experiment on SW-620 colon; 59.3% in the experiment with MCF7 breast; 69.4% in the experiment with HCT-116 colon. Also, the growth was 102% with HCC-2998 colon, 99.7% in the experiment on KM12 colon and 43.2% in the experiment on MDA-MB-468 breast.

For `COC(=O)c1c(C(=O)OC)c2c3ccccc3c3ccccc3n2c1C(=O)C(C)(C)C`, the growth in the experiment with T-47D breast is 46.4%; in the experiment on BT-549 breast, 62.5%; in the experiment with MDA-MB-435 melanoma it was 83.2%; in the experiment on SW-620 colon, 100%; with MCF7 breast, 73%; in the experiment on HCT-116 colon, 59%. The growth with HCC-2998 colon is 85.6%; with KM12 colon, 62.5%; with MDA-MB-468 breast it was 54.1%.

For the compound `CNS(=O)(=O)N1CCc2c(Br)c3c(c(OC)c2C1CCc1ccccc1)OCO3` (stereo unspecified), the growth in the experiment on T-47D breast was 6.69% (active); in the experiment with BT-549 breast, -68.8% (active); in the experiment on MDA-MB-435 melanoma it was -67.9% (active); in the experiment on SW-620 colon, 8.53% (active); in the experiment with MCF7 breast it was -22.3% (active); in the experiment with HCT-116 colon, -16.8% (active). Also, the figures for the growth in the experiment on HCC-2998 colon, in the experiment on KM12 colon and with MDA-MB-468 breast were -12.7% (active), 2.02% (active) and -63.1% (active), respectively.

Take `CCCSc1nnc(-c2c(C)nc3sccn23)o1`: the growth in the experiment with T-47D breast was 21.2%; in the experiment on BT-549 breast, 109%; in the experiment with MDA-MB-435 melanoma, 105%; in the experiment with SW-620 colon it was 104%; in the experiment on MCF7 breast, 23%; with HCT-116 colon it was 95.7%. Further, the growth is 105% in the experiment on HCC-2998 colon, 96.2% in the experiment with KM12 colon and -22.9% (active) with MDA-MB-468 breast.

For `CCOC(=O)/C(F)=C/C1CC1C(c1ccccc1)c1ccccc1` (stereo unspecified), the growth in the experiment with T-47D breast was 70.7%; in the experiment on BT-549 breast, 117%; in the experiment on MDA-MB-435 melanoma, 84.8%; in the experiment on SW-620 colon, 75.1%; in the experiment on MCF7 breast, 80.7%; in the experiment on HCT-116 colon, 62%. Further, the values for the growth with HCC-2998 colon, in the experiment on KM12 colon and in the experiment with MDA-MB-468 breast were 102%, 83.5% and 36.2%, respectively.

For the compound `Cc1ccc(C2CC(c3ccc(NC(=O)Nc4ccccc4)cc3)=NN2c2ccc(S(N)(=O)=O)cc2)cc1` (stereo unspecified), the growth is -74.7% (active) with T-47D breast; -79.6% (active) with BT-549 breast; -91.8% (active) in the experiment on MDA-MB-435 melanoma; -83.4% (active) with SW-620 colon; -82.4% (active) in the experiment with MCF7 breast; -74.4% (active) with HCT-116 colon. For the same compound, the growth was -75.4% (active) in the experiment on HCC-2998 colon, -50% (active) with KM12 colon and -93.4% (active) in the experiment with MDA-MB-468 breast.

In the case of `Cc1nc2sccn2c1-c1nnc(SCc2ccccc2)o1`, the growth was 74.5% with T-47D breast; 119% in the experiment with BT-549 breast; 97.4% in the experiment with MDA-MB-435 melanoma; 105% with SW-620 colon; 74.2% with MCF7 breast; 91.6% in the experiment with HCT-116 colon. The growth was 103% in the experiment on HCC-2998 colon, 98.5% in the experiment with KM12 colon and 52% with MDA-MB-468 breast.

`Cc1ccc2nc(COc3ccc(C(=O)NNC(=O)Nc4ccc(Cl)c(C(F)(F)F)c4)cc3)[nH]c2c1`: the growth is -24.8% (active) in the experiment with T-47D breast; -2.01% (active) in the experiment on BT-549 breast; 8.76% (active) with MDA-MB-435 melanoma; 43.4% in the experiment on SW-620 colon; 53.4% in the experiment with MCF7 breast; 4.51% (active) in the experiment on HCT-116 colon. The growth was 70.1% in the experiment on HCC-2998 colon, 24.9% in the experiment with KM12 colon and -56.9% (active) in the experiment on MDA-MB-468 breast.
